Our source for the Percent Effect values is ChEMBL document CHEMBL3988442, “University of Dundee, Small-Polar-MMV Screening Library” (2021).

This experiment concerns the target AMP-activated protein kinase, AMPK (Homo sapiens) (UniProt P54646+O43741+P54619+Q9UGJ0+Q9Y478+Q13131+Q9UGI9). The experiment in a line: AMP-dependent Kinase enzyme assay. An in vitro enzyme assay that detects ADP turnover that is directly proportional to AMPK activity. This uses naive AMPK that is activated during the assay with MK-8722. In kind it is functional. More on the design: scale not given: direction of the effect not stated beside the values. Particulars: 30 µM.
Take `CS(=O)(=O)c1ccc(CC(=O)N2CCN3CCNC(=O)C3C2)cc1` (stereo not given): the Percent Effect is -2.22%. The figure for `CSc1ccccc1C(=O)C1CCCN(Cc2cc(C(C)C)[nH]n2)C1` (stereo not given) is 6.61%.

Regarding `CS(=O)(=O)N1C[C@H]2CC[C@@H]1CN(Cc1ccncc1)C2`, the Percent Effect came out at 11.6%. `Cc1[nH]c(=O)[nH]c(=O)c1CC(=O)N1CCCN(CC2CC2)C(C(C)C)C1` (stereo not given): the Percent Effect came out at 3.13%.

Turning to `CCN1CCN(C(=O)COc2ccc(CN(C)S(C)(=O)=O)cc2)CC1`, the Percent Effect is -0.955%. For `CC(C)c1cc(N2CCCC3(CCN(C)C3)C2)ncn1` (stereo not given) the value was 1.53%; for `CC(C)c1cc(N2CCC3(CCN(C)C3)C2)ncn1` (stereo not given), -2.38%; for `COc1ccc(F)cc1C(=O)C1CCCN(Cc2cnc(C)s2)C1` (stereo not given), 1.8%. `COc1ccccc1CCN(C)Cc1nc(N)nc(N(C)C)n1`: the Percent Effect was -4.89%.

Regarding `Cc1nc(N)nc(C)c1CC(=O)N1CCCN(CC2CC2)C(C(C)C)C1` (stereo not given), the Percent Effect is -4.33%. The figure for `Cc1cc(C(=O)NCC(=O)N2CCOCC2)nn1C(C)(C)C` is 8.45%. For `CC(C)[C@@H]1CN(C(=O)C2(c3ccccc3)CCN(C)CC2)C[C@H]1N(C)C` the value was -5.45%; for `FC(F)(F)c1nc(C2CCNCC2)no1`, 5.73%. The figure for `CSc1ccccc1C(=O)C1CCCN(Cc2ccccn2)C1` (stereo not given) is 18.7%; for `O=C(c1cc2ccccc2[nH]c1=O)N1CCC2(CCCNC2)C1` (stereo not given) it is 16.8%. As for `CNC(=O)[C@@H]1CN(Cc2ccccc2)C[C@H]1C(=O)c1ccc(F)cc1`, the Percent Effect is 12%. For `O=C(N1CCCC1)N1C[C@H]2CC[C@@H]1CN(Cc1ccncc1)C2` the value was 2.18%.

In the case of `CCCc1nc(C(=O)N[C@H]2COC[C@@H]2N2CCN(C)CC2)cs1`, the Percent Effect was -1.36%.

Take `CCc1ccc2ncn(Cc3ncc[nH]3)c(=O)c2c1`: the Percent Effect is 0.257%. For `O=C(N[C@H]1COC[C@@H]1N1CCCC1)c1csc(Cc2ccccc2)n1` the value was 4.04%.
